Test results as given in PubChem BioAssay (Tox21).
Results filed as inconclusive are left out. Where a call stands in place of a potency, no number is given. Active and inactive are the calls of the source. Calls follow the shape of the dose curve; as a rule, active = well fitted cell-killing curve with a large enough effect in the repeat runs; inconclusive = weak or mixed curves, or effect the other way; inactive = flat fitted curve, though single readings scatter.
Potency is read from the fitted curve at half-maximal effect.

Test: cAMP Responsive Elements (CRE) small molecule agonists, cell-based qHTS assay: qHTS cell viability counter screen (AID 2060914); also: nearly all actives have a fitted effect of over 50% in size
Conditions: CRE-bla HEK293T viability, CellTiter-Glo luminescence, 5 h; series mostly up to 92.4 µM
In short: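 In the same wells as the reporter read, viability of CRE-bla HEK 293T cells was quantified by CellTiter-Glo luminescence after a 3 h compound exposure.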
For COC(=O)CC(C(C)=O)C(=O)OC (stereo not given), the Potency was “inactive”. In the case of CCOC(=O)c1c(C)n(C)c2ccc(O)cc12, the Potency was “inactive”. In the case of COS(=O)(=O)O, the Potency was “inactive”. For OCC1(CO)COCOC1, the Potency was “inactive”. With CC1=CC(O)CC(C)(C)C1 (stereo not given) the Potency was “inactive”. With CCCC(=O)C(=O)O the Potency was “inactive”. In the case of ClC(Cl)(Cl)c1ccc(C(Cl)(Cl)Cl)cc1, the Potency was “inactive”. In the case of CCc1cc(Cc2cc(CC)cc(C(C)(C)C)c2O)c(O)c(C(C)(C)C)c1, the Potency was “inactive”. For O=C(O)C(Cc1cc(I)c(O)c(I)c1)c1ccccc1 (stereo not given), the Potency was “inactive”. With O=C(O)c1ccc(CO)o1 the Potency was “inactive”. For CC(=O)CC(C)C, the Potency was “inactive”. In the case of CC(C)(Cc1c[nH]c2ccccc12)NCC(O)COc1ccccc1C#N (stereo not given), the Potency was “inactive”. In the case of CN(C(=O)CN(CCO)CC(=O)N(C)C(C)(C)Cc1ccccc1)C(C)(C)Cc1ccccc1, the Potency was “inactive”. In the case of CCCCNS(=O)(=O)c1ccccc1, the Potency was “inactive”. With CCCCCCCCCCCCCCCCCCOS(=O)(=O)O the Potency was “inactive”. For CCCCCC1Nc2cc(C(F)(F)F)c(S(N)(=O)=O)cc2S(=O)(=O)N1 (stereo not given), the Potency was “inactive”. For CCCCCC#CC(=O)OC, the Potency was “inactive”. In the case of COC(=O)c1cc(Cl)cc(Cl)c1, the Potency was “inactive”. For O=C(/N=N/C(=O)OCc1ccccc1)OCc1ccccc1, the Potency was “inactive”. For O=C(O)Cc1ccc(CCNS(=O)(=O)c2ccc(Cl)cc2)cc1, the Potency was “inactive”. In the case of CC1(C)Oc2ccc(C#N)cc2[C@@H](N2CCCC2=O)[C@@H]1O, the Potency was “inactive”. In the case of CC(C)NCC(O)c1ccc(O)c(O)c1 (stereo not given), the Potency was “inactive”. With CCC(=O)c1ccc2c(c1)N(CCCN(C)C)c1ccccc1S2 the Potency was “inactive”. With Nc1ccc(/C=C/c2ccc(N)cc2S(=O)(=O)O)c(S(=O)(=O)O)c1 the activity change, negative = cytotoxicity was 6.77% [at 0.349 µM] (inactive). For N#CCCOCCOCCC#N, the Potency was “inactive”. In the case of O=C(CCCN1CC=C(n2c(=O)[nH]c3ccccc32)CC1)c1ccc(F)cc1, the Potency was “inactive”. For CC(O)CN(CCCN(C)C)CCCN(C)C (stereo not given), the Potency was “inactive”. For CCCCCCCCS(=O)C(C)Cc1ccc2c(c1)OCO2 (stereo not given), the Potency was “inactive”. For C[C@]12C=CC(=O)C=C1CC[C@H]1[C@@H]3C[C@@H](O)[C@](O)(C(=O)CO)[C@@]3(C)C[C@H](O)[C@@]12F, the Potency was “inactive”. In the case of CC(=O)OC1CCCCC1C(C)(C)C (stereo not given), the Potency was “inactive”. In the case of CN1CCN(c2c(F)cc3c(=O)c(C(=O)O)cn(CCF)c3c2F)CC1, the Potency was “inactive”. For Nc1c2c(nc3c1CCC3)CCCC2, the Potency was “inactive”. With C=CCSCC1Nc2cc(Cl)c(S(N)(=O)=O)cc2S(=O)(=O)N1 (stereo not given) the Potency was “inactive”. With Cc1nc2c([nH]1)c(=O)n(C)c(=O)n2Cc1ccco1 the Potency was “inactive”. For CC1(C)[C@@H](O)CC[C@]2(C)[C@H]3C(=O)C=C4[C@@H]5C[C@@](C)(C(=O)O)CC[C@]5(C)CC[C@@]4(C)[C@]3(C)CC[C@@H]12, the Potency was “inactive”. With CCCCCCOC(=O)C(C)C the Potency was “inactive”. For CSc1ccc(/C=C2/C(C)=C(CC(=O)O)c3cc(F)ccc32)cc1, the Potency was “inactive”. With O=c1cc(-c2ccccc2)oc2ccc3ccccc3c12 the Potency was 21.7 µM (active). In the case of Nc1c2c(nc3ccccc13)CCCC2, the Potency was “inactive”. With c1ccc2cc3c4ccccc4c4ccccc4c3cc2c1 the Potency was “inactive”.
